Experimental data taken from PubChem BioAssay (NCATS).
Several values for one entry are separate records, joined by “and”; a condition that tells them apart may be missing. Equal entries are not always repeated. Inconclusive results are not listed. A call without a number means that no potency is given here. Activity calls are given as the source filed them. Unless noted, the call rests on the fitted dose curve; in most records, active means well fitted curve in the direction sought with a large enough effect; inconclusive means small, poorly fitted or top-dose-only effect, or another doubt; inactive means no such curve, though single readings can be large; an effect the other way counts as inactive or inconclusive.

Assays:
[1] = Cell Viability - SK-N-SH (AID 435; calls by dose curve;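 further: potency means the concentration at half of the fitted maximal effect; compound exposure lasted 40 h at 37 °C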); conditions: SK-N-SH neuroblastoma cell viability qHTS
Summary of the method: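 Luminescent ATP signal served as the viability read-out after 40 hours of compound treatment of human neuroblastoma SK-N-SH cells. Concentration-response data, scaled between DMSO and 100 uM tamoxifen, gave AC50 values by standard Hill modeling.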

[2] = Cell Viability - Renal Proximal Tubule (AID 545); conditions: renal proximal tubule cells viability; series mostly up to 91.7 µM; further: nearly all actives have a fitted effect of over 40% in size
Summary of the method: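 Luminescent ATP signal (CellTiter-Glo) served as the viability read-out after 40 hr compound exposure of freshly isolated rat proximal tubule cells at 37 °C. Concentration-dependent ATP loss was fitted with the Hill equation to give AC50.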

[3] = Cellular Toxicity (caspase-3) HepG2 (AID 654); conditions: HepG2 caspase-3 activation, luminescence, 0% = DMSO only, 100% = tamoxifen; series mostly up to 92.2 µM;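 further: cells exposed to compound for 16 hours before reading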
Summary of the method: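 Concentration-response AC50 values reflect caspase-3/7 induction in HepG2 cells after 16 hours of compound exposure, quantified by luminescence from liberated aminoluciferin and referenced to 100 uM tamoxifen as full stimulation.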

[4] = Cellular Toxicity (caspase-3) SK-N-SH (AID 661); conditions: SK-N-SH caspase-3 activation, qHTS; series mostly up to 91.7 µM
Summary of the method: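 Apoptosis readout in SK-N-SH neuroblastoma: Caspase-Glo 3/7 luminescence following 16 hr treatment in complete culture medium. Normalization used DMSO and 10 uM staurosporine controls.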

[5] = Cell Viability - LYMP2-004 (AID 966); conditions: LYMP2-004 lymphoblastoid cell viability, qHTS; series mostly up to 92.2 µM;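 further: cells exposed to compound for 24 h; nearly all actives have a fitted effect of over 65% in size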
Summary of the method: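 Viable-cell number estimated from ATP luminescence (CellTiter-Glo) in 2500 human lymphoblastoid cells/well after 24 hr at 37 C with compound. AC50 fitted to the standard Hill equation.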

[6] = Cell Viability - LYMP2-015 (AID 971); conditions: LYMP2-015 lymphoblastoid cell viability; series mostly up to 92.2 µM;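 further: cells exposed to compound for 24 h; nearly all actives have a fitted effect of over 55% in size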
Summary of the method: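 AC50 values reflect Hill-model fits of ATP-based luminescence (CellTiter-Glo) from a human lymphoblastoid line, 2500 cells/well, treated 24 hr at 37 C.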

[7] = Cell Viability - LYMP2-010 (AID 981); conditions: LYMP2-010 lymphoblastoid cell viability, qHTS; series mostly up to 92.2 µM;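 further: cells exposed to compound for 24 hours at 37 °C; nearly all actives have a fitted effect of over 55% in size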
Summary of the method: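 This 24 hr viability screen uses LYMP2-010 lymphoblastoid cells, quantifies ATP via luciferase luminescence, and derives AC50 from Hill fits of qHTS concentration-response data.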

[8] = Cell Viability - LYMP2-012 (AID 982); conditions: LYMP2-012 lymphoblastoid cell viability qHTS; series mostly up to 92.2 µM;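 further: cellular ATP by luciferase luminescence where a drop means cytotoxicity; cells exposed to compound for one day before reading; nearly all actives have a fitted effect of over 55% in size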
[9] = Cell Viability - LYMP2-018 (AID 985); conditions: LYMP2-018 lymphoblastoid cells, viability (qHTS); series mostly up to 92.2 µM; further: nearly all actives have a fitted effect of over 50% in size
Summary of the method: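 In this qHTS viability assay, cells are treated for 24 hr and cellular ATP is quantified by luciferase-based luminescence, with tetraoctylammonium bromide as positive control.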

[10] = Cell Viability - LYMP2-020 (AID 986); conditions: series mostly up to 92.2 µM;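 further: cells exposed to compound for 24 h at 37 °C; nearly all actives have a fitted effect of over 55% in size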
Summary of the method: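 Cells at 2500 per well receive a 24 hr compound exposure at 37 C. Viability is measured as ATP-dependent luciferase luminescence, with AC50 modeled from qHTS concentration-response curves.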

[11] = qHTS assay for small molecule agonists of retinoid X receptor alpha signaling (AID 588544; calls by dose curve); conditions: HEK293T RXRa-UAS-bla, beta-lactamase reporter, 18 h; 530 nm emission
[12] = target: Retinoic acid receptor RXR-alpha (Homo sapiens) (UniProt P19793); experiment: as above; conditions: HEK293T RXRa-UAS-bla, beta-lactamase reporter, 18 h; series mostly up to 76.7 µM
[13] = qHTS assay for small molecule antagonists of retinoid X receptor alpha signaling (AID 588546; active means well fitted inhibition curve with a large enough effect in the signal ratio, with a control signal flat, not every such curve was filed as active; the % refers to the signal ratio;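 further: cells stimulated with 9-cis-retinoic acid as agonist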); conditions: HEK293T RXRa-UAS-bla, beta-lactamase ratio, antagonist mode; measured here: W530 green channel, cytotoxicity proxy
Summary of the method: (§1)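 Beta-lactamase reporter inhibition, read as CCF4 fluorescence ratio (ex 405, em 460/530 nm) after 2 h at RT. HEK293T UAS-bla cells, 2500/well, were stimulated with 9-cis-RA at 500 or 100 nM final alongside test compound for 18 h at 37 C.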

[14] = target: Retinoic acid receptor RXR-alpha (Homo sapiens) (UniProt P19793); experiment: as above; conditions: HEK293T RXRa-UAS-bla, beta-lactamase ratio, antagonist mode
Summary of the method: as §1

[15] = target: Voltage-gated inwardly rectifying potassium channel KCNH2 (Homo sapiens) (UniProt Q12809); experiment: qHTS Assay for Small Molecule Inhibitors of the Human hERG Channel Activity (AID 588834); conditions: U2OS BacMam hERG, FluxOR thallium flux fluorescence; series mostly up to 92.2 µM;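 further: top concentration of the series differs between compounds; lower thallium flux fluorescence means stronger hERG block; nearly all actives have a fitted effect of over 50% in size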
Summary of the method: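 Step 1: BacMam hERG transduction of U2OS, 4 hrs RT. Step 2: overnight 37 °C, plate 2000 cells/well, 4 hr. Step 3: FluxOR load, compound 10 min, stimulate, read fluorescence.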

[16] = qHTS assay for environmental chemicals that activate the Aryl hydrocarbon Receptor (AhR) signaling pathway (AID 651777); conditions: 1A2-DRE human hepatoma cells, luciferase, 24 h; activation: stronger effect = higher value; further: nearly all actives have a fitted effect of over 15% in size
Summary of the method: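 Following a 24 hr incubation with test chemicals at 37 C and 5% CO2, 1A2-DRE human hepatoma cells received One-Glo reagent; after 30 min at room temperature, luciferase output reflected CYP1A2 induction via AhR.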

[17] = target: Nuclear receptor ROR-gamma (Homo sapiens) (UniProt P51449); experiment: qHTS assay for small molecule antagonists of the retinoid-related orphan receptor gamma (ROR-gamma) signaling pathway (AID 651802); conditions: ROR-gamma antagonist cell reporter assay; series mostly up to 92.2 µM;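 further: CHO cells with doxycycline-induced ROR-gamma expression; luciferase reporter luminescence driven by ROR response element; nearly all actives have a fitted effect of over 60% in size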
Summary of the method: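 Doxycycline-induced reporter activity in engineered CHO cells (TET-inducible ROR, RORE-LUC) was measured by luminescence after 16hr compound exposure at 37C.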

[18] = qHTS assay for cell viability of the p53RE-bla HCT-116 cell line (AID 743292); conditions: p53RE-bla HCT-116 viability, ATP luminescence, 16 h; series mostly up to 95 µM; further: nearly all actives have a fitted effect of over 55% in size
Summary of the method: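 After plating at 4,000 cells per well and a 5 h rest at 37 C, HCT-116 cells carrying p53RE-bla received test chemicals in DMSO. Sixteen hours later at 37 C, CellTiter-Glo was added and luminescence recorded following 30 min at room temperature.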

[19] = target: Cytochrome P450 3A4 (Homo sapiens) (UniProt P08684); experiment: qHTS Assay for Inhibitors and Substrates of Cytochrome P450 3A4 (AID 884); conditions: recombinant CYP3A4, Luciferin-PPXE luminescence; series mostly up to 57.1 µM; further: nearly all actives have a fitted effect of over 50% in size; further: potency means the concentration at half of the fitted maximal effect
Summary of the method: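 Luminescent readout of luciferin produced by CYP3A4 (20 nM) dealkylation of Luciferin-PPXE, 25 uM (its KM). NADPH-driven reaction ran 60 min at RT after 10 min compound preincubation; data scaled to 57 uM ketoconazole as 100% inhibition.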

[20] = target: Thyroid hormone receptor beta (Homo sapiens) (UniProt P10828); experiment: qHTS assay for small molecule agonists of thyroid hormone receptor beta signaling (AID 588545; calls by dose curve); conditions: TR-UAS-bla GripTite HEK 293, beta-lactamase ratio, agonist mode, 18 h; series mostly up to 76.7 µM
Summary of the method: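 TR-UAS-bla-GripTite HEK 293 cells in medium with 2% charcoal/dextran FBS, 0.1 mM NEAA and 1 mM sodium pyruvate were treated with titrated compounds for 18 hrs at 37 C. Beta-lactamase reporter was read with CCF4 dye (ex 405, em 460/530 nm); EC50 from Hill fits.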

Chain of Nuclear receptor ROR-gamma (Homo sapiens) (P51449 whole entry, looked up): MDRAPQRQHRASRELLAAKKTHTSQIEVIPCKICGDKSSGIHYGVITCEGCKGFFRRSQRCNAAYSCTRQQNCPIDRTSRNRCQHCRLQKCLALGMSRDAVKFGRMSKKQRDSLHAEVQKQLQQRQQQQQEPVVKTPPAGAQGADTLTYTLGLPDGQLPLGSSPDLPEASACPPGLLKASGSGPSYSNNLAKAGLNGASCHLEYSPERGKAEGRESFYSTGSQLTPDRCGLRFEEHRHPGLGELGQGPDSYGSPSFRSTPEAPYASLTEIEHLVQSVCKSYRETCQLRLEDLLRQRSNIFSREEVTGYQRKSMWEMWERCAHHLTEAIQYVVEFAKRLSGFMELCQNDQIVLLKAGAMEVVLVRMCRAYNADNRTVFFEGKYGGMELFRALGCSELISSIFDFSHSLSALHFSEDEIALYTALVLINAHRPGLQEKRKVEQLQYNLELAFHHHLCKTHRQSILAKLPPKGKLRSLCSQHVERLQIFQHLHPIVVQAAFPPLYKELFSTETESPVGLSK
Chain of Retinoic acid receptor RXR-alpha (Homo sapiens) (P19793 whole entry, looked up): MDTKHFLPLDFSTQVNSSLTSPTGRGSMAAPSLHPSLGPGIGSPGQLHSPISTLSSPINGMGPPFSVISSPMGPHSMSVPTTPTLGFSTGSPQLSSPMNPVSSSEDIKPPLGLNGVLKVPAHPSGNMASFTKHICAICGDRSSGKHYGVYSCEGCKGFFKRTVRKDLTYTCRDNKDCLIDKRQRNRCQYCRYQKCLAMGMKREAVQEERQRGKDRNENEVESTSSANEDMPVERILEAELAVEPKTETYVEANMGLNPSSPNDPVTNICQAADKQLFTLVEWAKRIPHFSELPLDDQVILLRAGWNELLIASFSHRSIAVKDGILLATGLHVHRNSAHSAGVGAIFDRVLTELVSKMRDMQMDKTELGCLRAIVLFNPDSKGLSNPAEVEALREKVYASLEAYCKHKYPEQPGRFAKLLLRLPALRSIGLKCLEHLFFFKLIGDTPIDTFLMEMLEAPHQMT
Chain of Thyroid hormone receptor beta (Homo sapiens) (P10828 whole entry, looked up): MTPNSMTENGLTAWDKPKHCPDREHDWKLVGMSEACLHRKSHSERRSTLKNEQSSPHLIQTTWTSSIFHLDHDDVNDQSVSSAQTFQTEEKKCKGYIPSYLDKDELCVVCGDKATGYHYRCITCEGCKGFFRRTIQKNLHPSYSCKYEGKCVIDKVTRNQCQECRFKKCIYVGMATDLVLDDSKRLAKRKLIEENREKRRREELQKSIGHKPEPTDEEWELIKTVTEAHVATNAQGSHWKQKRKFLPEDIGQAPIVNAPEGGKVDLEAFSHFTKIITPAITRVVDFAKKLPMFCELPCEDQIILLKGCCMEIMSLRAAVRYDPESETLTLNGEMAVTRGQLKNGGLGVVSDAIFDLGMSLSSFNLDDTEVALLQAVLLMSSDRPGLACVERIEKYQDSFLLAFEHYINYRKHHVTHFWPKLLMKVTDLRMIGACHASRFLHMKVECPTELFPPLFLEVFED
Chain of Cytochrome P450 3A4 (Homo sapiens) (P08684 whole entry, looked up): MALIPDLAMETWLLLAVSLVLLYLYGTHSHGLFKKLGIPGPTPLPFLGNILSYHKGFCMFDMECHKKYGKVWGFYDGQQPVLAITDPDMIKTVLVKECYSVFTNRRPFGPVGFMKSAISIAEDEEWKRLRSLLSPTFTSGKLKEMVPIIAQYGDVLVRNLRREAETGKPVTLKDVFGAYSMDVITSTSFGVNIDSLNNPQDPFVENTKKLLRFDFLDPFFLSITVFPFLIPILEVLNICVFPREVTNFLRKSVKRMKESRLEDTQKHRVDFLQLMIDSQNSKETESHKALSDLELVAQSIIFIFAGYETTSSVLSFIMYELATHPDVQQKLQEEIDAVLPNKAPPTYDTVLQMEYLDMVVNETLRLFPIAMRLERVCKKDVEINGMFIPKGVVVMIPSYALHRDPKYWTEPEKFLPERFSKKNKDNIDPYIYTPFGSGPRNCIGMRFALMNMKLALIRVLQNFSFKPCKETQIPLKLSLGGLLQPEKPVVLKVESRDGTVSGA
Chain of Voltage-gated inwardly rectifying potassium channel KCNH2 (Homo sapiens) (Q12809 whole entry, looked up): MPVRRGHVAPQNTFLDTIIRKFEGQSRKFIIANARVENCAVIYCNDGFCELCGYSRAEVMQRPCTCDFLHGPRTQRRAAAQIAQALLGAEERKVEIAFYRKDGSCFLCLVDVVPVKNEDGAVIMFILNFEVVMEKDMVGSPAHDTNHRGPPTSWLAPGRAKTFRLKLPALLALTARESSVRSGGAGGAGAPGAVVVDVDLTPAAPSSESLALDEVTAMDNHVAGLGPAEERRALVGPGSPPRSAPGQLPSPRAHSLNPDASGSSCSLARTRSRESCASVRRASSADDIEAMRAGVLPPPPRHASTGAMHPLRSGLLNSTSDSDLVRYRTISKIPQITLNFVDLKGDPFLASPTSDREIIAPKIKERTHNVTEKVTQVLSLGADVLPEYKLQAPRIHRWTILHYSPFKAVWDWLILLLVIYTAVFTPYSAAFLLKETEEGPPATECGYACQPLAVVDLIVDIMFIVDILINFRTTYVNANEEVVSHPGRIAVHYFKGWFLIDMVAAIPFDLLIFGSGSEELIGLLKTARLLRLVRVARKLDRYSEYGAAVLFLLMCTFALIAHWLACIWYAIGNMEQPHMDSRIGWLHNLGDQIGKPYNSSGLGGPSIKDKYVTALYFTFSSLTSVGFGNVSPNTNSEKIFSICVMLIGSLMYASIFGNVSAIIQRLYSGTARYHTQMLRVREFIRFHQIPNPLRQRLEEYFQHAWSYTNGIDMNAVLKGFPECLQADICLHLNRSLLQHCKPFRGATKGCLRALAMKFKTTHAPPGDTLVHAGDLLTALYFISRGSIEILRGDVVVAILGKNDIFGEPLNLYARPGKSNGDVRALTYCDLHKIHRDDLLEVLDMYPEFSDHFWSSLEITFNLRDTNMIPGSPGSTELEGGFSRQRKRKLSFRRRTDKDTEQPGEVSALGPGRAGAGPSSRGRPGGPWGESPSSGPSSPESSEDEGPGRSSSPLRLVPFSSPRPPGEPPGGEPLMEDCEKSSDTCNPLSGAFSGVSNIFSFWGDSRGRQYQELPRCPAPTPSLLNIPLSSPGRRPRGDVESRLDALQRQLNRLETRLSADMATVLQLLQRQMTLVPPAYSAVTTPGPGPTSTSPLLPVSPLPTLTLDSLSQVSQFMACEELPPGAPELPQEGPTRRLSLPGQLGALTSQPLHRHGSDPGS

Structure (SMILES) | Potency [1] | outcome [2] | outcome [3] | Potency [4] | Potency [5] | Potency [6] | Potency [7] | Potency [8] | Potency [9] | Potency [10] | max response [11] | outcome [12] | max response [13] | max response [14] | Potency [15] | activation [16] | Potency [17] | Potency [18] | Potency [19] | Potency [20]
Nc1ccc(Oc2ccc(N)cc2)cc1 | > 92 µM (inactive) | inactive | inactive | inactive | inactive | inactive | inactive | inactive | inactive | inactive | 6.59% and -0.644% | inactive | -3.97% and -1.47% | 4.6% (inactive) and -3% (inactive) | inactive | 2.36% (inactive) and 5.82% (inactive) | inactive | inactive |  | 
CCCCCc1cc(O)cc(O)c1 | > 92 µM (inactive) | inactive | inactive |  | inactive | inactive | inactive | inactive | inactive | inactive | 0.917% | inactive | -2.02% | -16.8% (inactive) | inactive | 9.87% (inactive) | inactive |  | 12.6 µM (active) | inactive
CC(C)CC(C)N (stereo not drawn) | > 92 µM (inactive) | inactive | inactive | inactive | inactive | inactive | inactive | inactive | inactive | inactive | -12.2% | inactive | -2.75% | 1.28% (inactive) | inactive | 0.111% (inactive) | inactive | inactive | inactive | inactive
FC(Cl)(Cl)Cl | > 92 µM (inactive) | inactive | inactive | inactive | inactive | inactive | inactive | inactive | inactive | inactive | -11.5% | inactive | -8.6% | -1.5% (inactive) | inactive | -1.34% (inactive) | inactive | inactive | inactive | inactive
N#CC(O)c1ccccc1 (stereo not drawn) | > 92 µM (inactive) | inactive | inactive | inactive | inactive | inactive | inactive | inactive | inactive | inactive | -0.409% | inactive | -9.69% | 0.403% (inactive) | inactive | 0.286% (inactive) | inactive | inactive | inactive | inactive
CN(C)C(=O)Nc1cccc(C(F)(F)F)c1 | > 92 µM (inactive) | inactive | inactive |  | inactive | inactive | inactive | inactive | inactive | inactive | -22.3% and -23.1% | inactive | -7% and -2.56% | 1.67% (inactive) and -16% (inactive) | inactive | -0.624% (inactive) and 0.852% (inactive) | inactive |  | inactive | inactive
OCCOCCO | > 92 µM (inactive) | inactive | inactive |  | inactive | inactive | inactive | inactive | inactive | inactive | -9.96% | inactive | 2.28% | 1.12% (inactive) | inactive | -0.842% (inactive) | inactive | inactive | inactive | inactive
